PubChem BioAssay (NCI)
The panel holds about 83,000 compounds, 20% with a hit somewhere; the sample as a whole holds those more often.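 Percent growth is the endpoint: 0 to 100 indicates growth inhibition (40 means 60% inhibition), 0 means no net growth, and negative values indicate cell death.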 Calls of active or inactive are those of the source.

The compounds below were run on NCI/ADR-RES ovarian (assay: NCI-60 one-dose screen, 48 h (100 = growth as untreated, 0 = no growth, -100 = all killed)). Details: 10 µM unless noted.
Description: Growth inhibition of the NCI/ADR-RES human […] tumor cell line is measured as a screen for anti-cancer activity. Cells are grown in 96 well plates and exposed to the test compound for 48 hours. Compounds are tested at a single concentration, which is 10^-5 M for most compounds. The reported endpoint is percent growth (GI% or GIPRCNT), where numbers from 0 - 100% represent growth inhibition, and numbers from -100% - 0 represent cell death. For example, a value of 40 represents 60% growth inhibition. A value of 0 means no net growth occurred over the course of the experiment. A value of -40 indicates 40% of cells at the beginning of the experiment died by the end of the experiment. A value of -100 means all cells are dead at the end of the experiment.
NCI-60 Human Tumor Cell Lines Screen was performed using the standard one-dose NCI protocol, which is described in more detail at https://dtp.cancer.gov/discovery_development/nci-60/default.htm.
Compounds with GIPRCNT values below 10 were considered active. Activity score was based on GIPRCNT using the following formula: […]
Score is 0 for GIPRCNT values of 100 or above, 50 for GIPRCNT values of 0, and 100 for GIPRCNT values of -100.

| Structure (SMILES) | growth |
| --- | --- |
| CN1CCN(c2cc(F)c(NC3=C(Cl)C(=O)c4ncccc4C3=O)c(F)c2)CC1 | 37.9% (inactive) |
| CCCOc1nc(SCCC)nc2c1cnn2-c1ccccc1 | 96% (inactive) |
| O=C(N/N=C/c1ccc(F)cc1)c1ccccc1Nc1cccc(C(F)(F)F)c1 | 107% (inactive) |
| CC(C)Sc1nc(NN)c(C#N)c(-c2ccccc2)n1 | 99.8% (inactive) |
| CC1(C)CN(c2cnc(C(=O)Nc3cc(F)cc4cccnc34)cn2)CCN1 | 90.9% (inactive) |
| C=C(C)[C@@H]1CC[C@]2(C(=O)N3CCN(C)CC3)CC[C@]3(C)[C@H](CC[C@@H]4[C@@]5(C)CCC(=O)C(C)(C)[C@@H]5CC[C@]43C)[C@@H]12 | 74.6% (inactive) |
| CCCc1cc2c(cc1Br)OCO2 | 98.5% (inactive) |
| CC(=O)OCC(=O)C1(O)C(C)CC2C3C=C(C)C4=Cc5c(cnn5-c5ccccc5)CC4(C)C3C(O)CC21C (stereo not given) | 35% (inactive) |
| COc1ccc(NC(=O)c2sc3nc(C)c(C(O)c4ccc(OC)cc4)cc3c2N)cc1 (stereo not given) | 16.1% (inactive) |
| FC(F)(F)c1cccc(Nc2ccccc2)c1 | 96.2% (inactive) |
| COc1cc(NCC(O)CN(CC(C)C)C2CCCC2)c2ncccc2c1 (stereo not given) | 89.2% (inactive) |
| Nc1ncc(C#Cc2cncc(NC(=O)c3cccc(C(F)(F)F)c3)c2)c2cccnc12 | 66.1% (inactive) |
| COc1ccc(C2CC(c3cccc(Nc4ccncc4)c3)=NN2c2ccc(Cl)cc2)cc1 (stereo not given) | 62.3% (inactive) |
| NNC(=O)/C(=C\c1ccc([N+](=O)[O-])cc1)CC(=O)c1ccc(Cl)c(Cl)c1 | 84.9% (inactive) |
| CN1C(=O)N(C)[C@H]2NC(NN)=N[C@H]21 | 105% (inactive) |
| Cc1nc2sc(C(=O)Nc3cccc(Br)c3)c(N)c2cc1C(=O)c1ccc(C(F)(F)F)cc1 | 80.7% (inactive) |
| Cc1ccc(/C=C/C(=O)c2ccc(N)cc2)c(C)c1 | 62.2% (inactive) |
| CS(=O)(=O)c1ccc(-c2cc3c(oc2=O)-c2ccccc2OC3O)cc1 (stereo not given) | 105% (inactive) |
| COc1cc(OC)c(/C=C/C(=O)c2ccc(Nc3ncnc4ccccc34)cc2)c(OC)c1 | -17.2% (active) |
| OC1(c2ccc(Cl)c(C(F)(F)F)c2)CCN(CCCC(c2ccc(F)cc2)c2ccc(F)cc2)CC1 | -59.8% (active) |

| Structure (SMILES) | growth |
| --- | --- |
| COc1cc(C2NC(c3cc(OC)c(OC)c(OC)c3)C(C#N)(C#N)C2(C#N)C#N)cc(OC)c1OC (stereo not given) | 97.8% (inactive) |
| NC(=O)c1cccc(-n2ccc3cc(NC(=O)Nc4cc(C(F)(F)F)cc(C(F)(F)F)c4)ccc32)n1 | 41.8% (inactive) |
| COc1cc(C2CC(c3cccc(Nc4ccncc4)c3)=NN2C(C)=O)cc(OC)c1OC (stereo not given) | 97.9% (inactive) |
| CCOC(=O)c1c(SC)nn(-c2cc(=O)[nH]c3ccc(Br)cc23)c1N | 100% (inactive) |
| COc1ccc(C(=O)c2cc3c(N)c(C(=O)Nc4cccc(OC)c4)sc3nc2C)cc1 | 4.09% (active) |
| O=C(Nc1ccc(Nc2ncccn2)cc1)NC1C=c2ccccc2=CC1 (stereo not given) | 106% (inactive) |
| COc1cccc2c1C(=O)c1c(O)c3c(c(O)c1C2=O)C[C@@](O)(C(=O)CO)C[C@@H]3O[C@H]1C[C@H](N)[C@@H](O)[C@H](C)O1 | 70.5% (inactive) |
| O=[N+]([O-])c1cccc(-c2nc(-c3ccc(Cl)cc3Cl)cn2-c2ccccc2)c1 | -1.46% (active) |
| C=CCn1c(SCC(=O)Nc2ccc(C(=O)/C=C/c3cc(OC)c(OC)c(OC)c3)cc2)nnc1-c1cc(-c2ccc(S(C)(=O)=O)cc2)nc2ccccc12 | 91.3% (inactive) |
| CC(O)/C=C/C=C/C(O)CC/C=C/C(=O)NCC(C)(C)O (stereo not given) | 109% (inactive) |
| Cc1[nH]n(C(=O)c2ccncc2)c(=O)c1N=Nc1ccc(F)c(Cl)c1 | 95.6% (inactive) |
| Cc1ccccc1-c1cc(Cc2ccc(F)cc2)c(=O)[nH]n1 | 102% (inactive) |
| CCNC(=O)c1[nH]cc(-c2ccc(OC)cc2)c1-c1cc(OC)cc(OC)c1 | 86.9% (inactive) |
| COc1ccc(Cc2nc3cc(OC)c(OC)cc3c(=O)[nH]2)cc1 | 74.8% (inactive) |
| O=C1Nc2ccccc2/C1=N/c1nc(-c2ccc(Cl)cc2)cs1 | 88.9% (inactive) |
| COc1cc(-c2nc3sccn3c2-c2ccnc(NCCNS(=O)(=O)c3ccc(F)cc3)n2)ccc1F | 8.6% (active) |
| COc1cc(OC)cc(C2C3=C(COC3=O)Nc3cc(OC)ccc32)c1 (stereo not given) | -18.6% (active) |
| COc1ccc(C2CC(n3nnnc3-c3ccccc3)=NN2)cc1 (stereo not given) | 49.9% (inactive) |
| CC(C)Cc1ccc(C(C)C(=O)NCc2c[nH]c3ccc(Cl)cc23)cc1 (stereo not given) | 92.5% (inactive) |
| CN1C2CCC1CN(c1cnc(C(=O)Nc3cc(F)cc4cccnc34)cn1)C2 | 42.1% (inactive) |
